Reference: PubChem BioAssay AID1159580 (chemical genetic matrix, 2015)
Where “and” joins values, the source holds several entries; their conditions need not be identical. Equal values may be shown once. About 2,000 (36%) of roughly 5,500 compounds were called active. About 18% were inconclusive and are not listed. Cut-off read from the data, not from the text of the source: active = normalized growth mostly below about 0.91 (no sharp cut-off); inconclusive = no clear call, values can overlap the other calls; inactive = mostly above about 0.92. This is one part of the list.

Assay: chemical genetic growth profiling, strain panel (AID 1159580);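 note: tested at 20 µM; growth read once vehicle control cultures reached saturation at 30 °C; 1 = growth at the plate median or of vehicle wells; lower values mean less growth of the strain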
Details: S. cerevisiae deletion strains, growth OD

Measured: normalized growth

CO/N=C(\C(=O)N[C@@H]1C(=O)N2C(C(=O)O)=C(COC(C)=O)CS[C@H]12)c1csc(N)n1
inactive: locus YAL021C, strain ccr4, hits give low values 0.961 | locus YAL026C, strain drs2, hits give low values 0.983 | locus YAL030W, strain snc1, hits give low values 0.983 | locus YBL061C, strain skt5, hits give low values 0.993 | locus YBR009C, strain hhf1, hits give low values 0.973 | locus YBR021W, strain FUR4, hits give low values 1 | locus YBR023C, strain chs3, hits give low values 1.02 | locus YBR171W, strain sec66, hits give low values 0.993 | locus YBR229C, strain ROT2, hits give low values 0.954 | locus YBR231C, strain swc5, hits give low values 0.975 | locus YBR279W, strain paf1, hits give low values 1 | locus YCL011C, strain gbp2, hits give low values 0.954 | locus YCL016C, strain dcc1, hits give low values 0.961 | locus YCL029C, strain bik1, hits give low values 0.998 | locus YCL061C, strain MRC1, hits give low values 0.964 | locus YCL069W, strain vba3, hits give low values 0.995 | locus YCR088W, strain abp1, hits give low values 0.985 | locus YDL005C, strain med2, hits give low values 0.992 | locus YDL035C, strain GPR1, hits give low values 0.959 | locus YDL040C, strain nat1, hits give low values 0.989 | locus YDL074C, strain BRE1, hits give low values 1.02 | locus YDL101C, strain DUN1, hits give low values 0.99 | locus YDL185W, strain tfp1, hits give low values 0.965 | locus YDL192W, strain arf1, hits give low values 0.982 | locus YDR001C, strain nth1, hits give low values 0.976 | locus YDR069C, strain doa4, hits give low values 0.996 | locus YDR101C, strain arx1, hits give low values 0.975 | locus YDR137W, strain rgp1, hits give low values 0.938 | locus YDR159W, strain sac3, hits give low values 0.985 | locus YDR162C, strain NBP2, hits give low values 0.954 | locus YDR195W, strain ref2 0.989 | locus YDR297W, strain sur2, hits give low values 0.986 | locus YDR318W, strain mcm21, hits give low values 0.996 | locus YDR334W, strain swr1, hits give low values 0.976 | locus YDR335W, strain msn5, hits give low values 0.992 | locus YDR388W, hits give low values 0.992 | locus YDR392W, strain spt3, hits give low values 0.896 | locus YDR502C, strain sam2, hits give low values 1 | locus YEL003W, strain gim4, hits give low values 1.02 | locus YEL037C, strain rad23, hits give low values 0.991 | locus YEL061C, strain CIN8 (second series), hits give low values 0.989 | locus YEL061C, strain CIN8, hits give low values 0.995 | locus YER015W, strain faa2, hits give low values 0.979 | locus YER016W, strain bim1, hits give low values 0.99 | locus YER110C, hits give low values 0.992 | locus YER111C, strain swi4, hits give low values 1 | locus YER155C, strain BEM2 (second series), hits give low values 0.965 | locus YER155C, strain BEM2, hits give low values 1 | locus YER167W, strain BCK2, hits give low values 1.02 | locus YFR010W, strain ubp6, hits give low values 0.97 | locus YGL078C, strain dbp3, hits give low values 0.998 | locus YGL086W, strain mad1, hits give low values 0.984 | locus YGL167C, strain pmr1, hits give low values 1.01 | locus YGL173C, strain kem1, hits give low values 1.01 | locus YGL227W, strain vid30, hits give low values 0.993 | locus YGL240W, strain doc1, hits give low values 0.996 | locus YGL248W, strain PDE1, hits give low values 1.02 | locus YGL253W, strain hxk2, hits give low values 1 | locus YGR135W, strain pre9, hits give low values 1.05 | locus YGR229C, strain SMI1, hits give low values 0.979 | locus YGR252W, strain gcn5, hits give low values 1.05 | locus YHR013C, strain ard1, hits give low values 0.94 | locus YHR027C, strain rpn1, hits give low values 0.987 | locus YHR030C, strain SLT2, hits give low values 0.988 and 1.01 | locus YHR079C, strain IRE1 (second series), hits give low values 0.998 | locus YHR079C, strain IRE1, hits give low values 0.992 | locus YHR094C, strain hxt1, hits give low values 0.994 | locus YHR129C, strain ARP1, hits give low values 0.99 | locus YHR142W, strain chs7, hits give low values 0.993 | locus YHR200W, strain rpn10, hits give low values 0.981 | locus YIL066C, strain RNR3, hits give low values 0.976 | locus YIL073C, strain SPO22, hits give low values 1.06 | locus YIL125W, strain kgd1, hits give low values 0.986 | locus YIR030C, strain dcg1, hits give low values 0.996 | locus YJL092W, strain hpr5, hits give low values 0.974 | locus YJL095W, strain BCK1 (second series), hits give low values 0.97 | locus YJL095W, strain BCK1, hits give low values 1.06 and 0.972 | locus YJL115W, strain asf1, hits give low values 0.968 | locus YJL129C, strain trk1, hits give low values 0.989 | locus YJL134W, strain LCB3, hits give low values 0.989 | locus YJL154C, strain vps35, hits give low values 0.968 | locus YJL164C, strain tpk1, hits give low values 0.975 | locus YJL166W, strain qcr8, hits give low values 1.01 | locus YJL168C, strain set2, hits give low values 0.991 | locus YJL187C, strain SWE1 (second series), hits give low values 1.01 | locus YJL187C, strain SWE1, hits give low values 0.984 | locus YJR043C, strain POL32, hits give low values 0.958 | locus YJR066W, strain TOR1, hits give low values 0.983 | locus YKL009W, strain mrt4, hits give low values 1.03 | locus YKL068W, hits give low values 0.986 | locus YKL085W, strain MDH1 (second series), hits give low values 0.994 | locus YKL085W, strain MDH1, hits give low values 0.994 | locus YKL160W, strain elf1, hits give low values 1.02 | locus YKL190W, strain CNB1, hits give low values 1 | locus YKR001C, strain vps1, hits give low values 0.992 | locus YKR026C, strain gcn3, hits give low values 0.964 | locus YKR091W, strain srl3, hits give low values 0.962 | locus YLL001W, strain dnm1, hits give low values 1.01 | locus YLL026W, hits give low values 0.996 | locus YLL041C, strain sdh2, hits give low values 1 | locus YLR027C, strain aat2, hits give low values 0.977 | locus YLR039C, strain RIC1, hits give low values 0.993 | locus YLR058C, strain SHM2, hits give low values 0.986 | locus YLR102C, strain apc9, hits give low values 0.997 | locus YLR113W, strain HOG1, hits give low values 0.99 | locus YLR221C, strain rsa3, hits give low values 1 | locus YLR258W, strain gsy2, hits give low values 0.974 | locus YLR262C, strain YPT6 (second series), hits give low values 1 | locus YLR262C, strain YPT6, hits give low values 0.954 | locus YLR268W, strain sec22, hits give low values 0.973 | locus YLR320W, strain mms22, hits give low values 0.96 | locus YLR330W, strain CHS5, hits give low values 0.988 | locus YLR342W, strain FKS1 (second series), hits give low values 0.995 | locus YLR342W, strain FKS1, hits give low values 0.994 | locus YLR357W, strain rsc2, hits give low values 1.03 | locus YLR370C, strain arc18, hits give low values 0.994 | locus YLR371W, strain rom2, hits give low values 0.994 | locus YLR384C, strain iki3, hits give low values 0.983 | locus YLR418C, strain cdc73, hits give low values 1.01 | locus YML016C, strain PPZ1, hits give low values 0.993 | locus YML032C, strain rad52, hits give low values 0.993 | locus YML120C, strain ndi1, hits give low values 0.989 | locus YML124C, strain tub3, hits give low values 0.993 | locus YMR058W, strain fet3, hits give low values 0.99 | locus YMR078C, strain ctf18, hits give low values 0.98 | locus YMR125W, strain sto1, hits give low values 1.02 | locus YMR129W, hits give low values 0.968 | locus YMR205C, strain PFK2, hits give low values 1 | locus YMR223W, strain ubp8, hits give low values 1.03 | locus YMR231W, strain pep5, hits give low values 0.999 | locus YMR307W, strain GAS1, hits give low values 1 | locus YNL067W, strain RPL9B, hits give low values 1.01 | locus YNL071W, strain lat1, hits give low values 0.989 | locus YNL128W, strain TEP1, hits give low values 0.996 | locus YNL183C, strain NPR1, hits give low values 0.91 | locus YNL209W, strain ssb2, hits give low values 0.99 | locus YNL233W, strain BNI4, hits give low values 1.03 | locus YNL248C, strain rpa49, hits give low values 0.977 | locus YNL250W, strain rad50, hits give low values 1.01 | locus YNL271C, strain bni1, hits give low values 1.01 | locus YNL298W, strain CLA4, hits give low values 0.989 | locus YNL307C, strain MCK1, hits give low values 0.994 | locus YNL322C, strain KRE1 (second series), hits give low values 0.971 | locus YNL322C, strain KRE1, hits give low values 1 | locus YNR049C, strain mso1, hits give low values 0.981 | locus YNR052C, strain pop2, hits give low values 0.992 | locus YOL006C, strain TOP1, hits give low values 1.15 | locus YOL012C, strain htz1 0.969 | locus YOL147C, strain pex11, hits give low values 1 | locus YOR001W, strain rrp6, hits give low values 1.01 | locus YOR061W, strain CKA2, hits give low values 0.976 | locus YOR069W, strain VPS5, hits give low values 0.988 | locus YOR070C, strain gyp1, hits give low values 0.995 | locus YOR080W, strain dia2, hits give low values 0.992 | locus YOR083W, strain WHI5, hits give low values 1.02 | locus YOR106W, strain vam3, hits give low values 0.997 | locus YOR136W, strain idh2, hits give low values 0.984 | locus YOR144C, strain elg1, hits give low values 0.99 | locus YOR184W, strain ser1, hits give low values 0.986 | locus YOR231W, strain MKK1, hits give low values 0.971 | locus YOR265W, strain rbl2, hits give low values 0.99 | locus YOR270C, strain vph1, hits give low values 1.05 | locus YOR290C, strain snf2, hits give low values 0.946 | locus YOR316C, strain cot1, hits give low values 0.984 | locus YPL051W, strain arl3, hits give low values 1.01 | locus YPL055C, strain LGE1, hits give low values 1.01 | locus YPL078C, strain atp4, hits give low values 0.968 | locus YPL106C, strain sse1, hits give low values 0.963 | locus YPL240C, strain hsp82, hits give low values 1.01 | locus YPL256C, strain CLN2, hits give low values 1 | locus YPR119W, strain clb2, hits give low values 0.991 | locus YPR141C, strain kar3, hits give low values 0.992 | locus YPR163C, strain tif3, hits give low values 0.988 | locus YPR167C, strain met16, hits give low values 0.998 | strain wtn01, hits give low values 0.999
